Reference: PubChem BioAssay (Tox21)
Records with an inconclusive call do not appear. Where a call stands in place of a potency, no number is given. A number with no mark means an inactive call. Calls of active or inactive are those of the source. Calls follow the shape of the dose curve; as a rule, active = well fitted cell-killing curve with a large enough effect in the repeat runs; inconclusive = weak or mixed curves, or effect the other way; inactive = flat fitted curve, though single readings scatter.

Legend:
[1] = cAMP Responsive Elements (CRE) small molecule antagonists, cell-based qHTS assay: qHTS cell viability counter screen (AID 2060913); settings: CRE-bla HEK293T viability, CellTiter-Glo luminescence, 5 h; series mostly up to 92.4 µM; also: nearly all actives have a fitted effect of over 40% in size
How it was run: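 Cytotoxicity counter screen multiplexed with the CRE-bla antagonist read: HEK293T cells in DMEM with dialyzed FBS and 25 mM HEPES were treated 3 hrs under 0.25 uM final NKH477, then viability measured by CellTiter-Glo luminescence.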

[2] = cAMP Responsive Elements (CRE) small molecule agonists, cell-based qHTS assay: qHTS cell viability counter screen (AID 2060914); settings: CRE-bla HEK293T viability, CellTiter-Glo luminescence, 5 h; series mostly up to 92.4 µM; also: nearly all actives have a fitted effect of over 50% in size
How it was run: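 Cytotoxicity was measured as ATP luminescence (CellTiter-Glo, 30 min at room temperature) in the same wells as the CRE-bla FRET read-out. HEK293T CRE-bla cells had 3 h compound exposure at 37C/5% CO2.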
Potency is read from the fitted curve at half-maximal effect.

Compound	Potency [1]	Potency [2]	viability change, negative = cytotoxic [1]	activity change, negative = cytotoxicity [2]
CC(=O)CCC1=C(C)CCCC1(C)C	inactive	inactive	–	–
CN(C)CCCSc1ccccc1NC(=O)/C=C/c1ccccc1	inactive	inactive	–	–
Nc1nc(=O)n([C@@H]2O[C@H](CO)[C@@H](O)[C@@H]2F)cc1I	inactive	inactive	–	–
CN1C(=O)CC[C@H]1c1cccnc1	inactive	inactive	–	–
COCCOC(=O)CC#N	inactive	inactive	–	–
OCC(O)[C@@H](O)[C@H](O)[C@H](O)CO[C@H]1O[C@H](CO)[C@@H](O)[C@H](O)[C@H]1O (stereo not given in full)	inactive	inactive	–	–
CN(C)CCn1nnnc1SCC1=C(C(=O)O)N2C(=O)[C@@H](NC(=O)Cc3csc(N)n3)[C@H]2SC1	inactive	inactive	–	–
Cn1cnc2c1c(=O)[nH]c(=O)n2C	inactive	inactive	–	–
CC1=NN(c2cc(Cl)c(S(=O)(=O)O)cc2Cl)C(=O)C1N=Nc1ccc(S(=O)(=O)O)cc1 (stereo not given)	inactive	2.43 µM (active)	–	–
CCNc1nc(N)nc(Cl)n1	inactive	inactive	–	–
c1ccc2c(c1)-c1ccc3ccc4cccc5cc-2c1c3c45	inactive	inactive	–	–
Cc1nc2n(c(=O)c1CCN1CCC(c3noc4cc(F)ccc34)CC1)CCCC2	inactive	inactive	–	–
COc1ccc(-c2ccc3cc(C(=O)O)ccc3c2)cc1C12CC3CC(CC(C3)C1)C2	inactive	inactive	–	–
C/C(=N\[Si](C)(C)C)O[Si](C)(C)C	inactive	inactive	–	–
Clc1cc(Cl)c(Cl)cc1Cl	inactive	inactive	–	–
Cn1cc[nH]c1=S	inactive	inactive	–	–
CC(=O)O[C@]1(C(C)=O)CC[C@H]2[C@@H]3C=C(C)C4=CC(=O)CC[C@]4(C)[C@H]3CC[C@@]21C	inactive	inactive	–	–
CC(=O)c1ccccc1	inactive	inactive	–	–
C=CC(C)(O)CC/C=C(\C)CCC=C(C)C (stereo not given)	inactive	inactive	–	–
Cc1cnc(NC(=O)C2=C(O)c3ccccc3S(=O)(=O)N2C)s1	inactive	inactive	–	–
C=CC(=O)OCCC(=O)O	inactive	inactive	–	–
Oc1ccc(OCc2ccccc2)cc1	inactive	inactive	–	–
CCOC(=O)c1ccc(NC(=O)CN2CCCCC2)cc1	inactive	inactive	–	–
O=C1c2ccccc2C(=O)N1CCl	inactive	inactive	–	–

Compound	Potency [1]	Potency [2]	viability change, negative = cytotoxic [1]	activity change, negative = cytotoxicity [2]
CCCCCCCC[Si](OCC)(OCC)OCC	inactive	inactive	–	–
CCCCCCCCCCCCN1CCCCCC1=O	inactive	inactive	–	–
CN1CCC(=C2c3ccccc3C=Cc3ccccc32)CC1	inactive	inactive	–	–
O=C(O)CNC(=O)CNC(=O)CNC(=O)CSC(=O)c1ccccc1	inactive	inactive	–	–
c1ccc(CNc2ncnc3c2ncn3C2CCCCO2)cc1 (stereo not given)	inactive	inactive	–	–
CN(C)CCOC(c1ccc(Cl)cc1)c1ccccn1 (stereo not given)	inactive	inactive	–	–
CC/C=C1/OC(=O)c2ccccc21	inactive	inactive	–	–
Cc1ccncc1	inactive	inactive	–	–
CC(=O)Nc1ccc(C(=O)O)cc1	inactive	inactive	–	–
COC1=C(OC)C(=O)C(CCCCCCCCCCO)=C(C)C1=O	inactive	inactive	–	–
O=C(COc1ccc(Cl)cc1)N1CCN(Cc2ccc3c(c2)OCO3)CC1	inactive	inactive	–	–
O=C(O)c1ccccc1Nc1cc(Cl)ccc1C(=O)O	–	–	-0.998% [at 18.9 µM]	0.206% [at 18.9 µM]
CCCSSCCC	inactive	inactive	–	–
C/C=C(/C(=C/C)c1ccc(O)cc1)c1ccc(O)cc1	inactive	inactive	–	–
NCCNCCNCCNCCN	inactive	inactive	–	–
Cc1ccnc2ccccc12	inactive	inactive	–	–
COc1cc(NCc2ccc3nc(N)nc(N)c3c2C)cc(OC)c1OC	inactive	inactive	–	–
CCC=O	inactive	inactive	–	–
c1ccc(COCc2ccccc2)cc1	inactive	inactive	–	–
C=C(C)C(=O)OCCCC	inactive	inactive	–	–
C=Cc1ccccn1	inactive	inactive	–	–
CN1CCCC(CC2c3ccccc3Sc3ccccc32)C1 (stereo not given)	inactive	inactive	–	–
Cc1ccc2ccccc2c1[N+](=O)[O-]	inactive	inactive	–	–
CCCCCCCCCCCCCCCCCC#N	inactive	inactive	–	–

Compound	Potency [1]	Potency [2]	viability change, negative = cytotoxic [1]	activity change, negative = cytotoxicity [2]
C[n+]1ccn(Cc2ccccc2)c1	inactive	inactive	–	–
CCCCCCCCCCCC	inactive	inactive	–	–
CCCCCOC(=O)CCCCC	inactive	inactive	–	–
C=CC(=C)CC/C=C(\C)CCC=C(C)C	–	–	13.3% [at 18.9 µM]	-3.29% [at 18.9 µM]
CCCCCCCC/C=C\CCCCCCCCOCCO	79.4 µM (active)	63.1 µM (active)	–	–
CCCCCCCCCCCCSC#N	inactive	inactive	–	–
CN1CCC(=C2c3ccccc3CCc3cccnc32)CC1	inactive	inactive	–	–
N[C@@H](CCC(=O)N[C@@H](CS)C(=O)NCC(=O)O)C(=O)O	–	–	4.12% [at 18.9 µM]	-1.41% [at 18.9 µM]
CCCCCCCCCCCC[N+](C)(C)CCCS(=O)(=O)[O-]	inactive	inactive	–	–
CC1OC1C1CCC2(C)OC2C1 (stereo not given)	inactive	inactive	–	–
CCCCCCCCCCCCCCCCCCN(C)C	inactive	inactive	–	–
CC(=O)OC(C)C	inactive	inactive	–	–
CCN1CCOCC1	inactive	inactive	–	–
S=c1nccc[nH]1	inactive	inactive	–	–
Cc1oc(C)c(C(=O)Nc2ccccc2)c1C	inactive	inactive	–	–
COc1cc(NC(=O)CC(C)=O)c(OC)cc1Cl	inactive	inactive	–	–
Oc1ccccc1C=NCc1ccccc1	inactive	inactive	–	–
O=C1CC2(CCCC2)CC(=O)N1	inactive	inactive	–	–
Cc1ccc(Br)cc1	inactive	inactive	–	–
CC(C)(C)c1cccc(O)c1	inactive	inactive	–	–
OCCN1CCOCC1	inactive	inactive	–	–
CC(=O)Nc1cc(S(=O)(=O)O)cc2cc(S(=O)(=O)O)c(N=Nc3ccccc3)c(O)c12	inactive	inactive	–	–
CCC(CC)C(=O)O	inactive	inactive	–	–
O=S1(=O)CCCC1	inactive	inactive	–	–

Compound	Potency [1]	Potency [2]	viability change, negative = cytotoxic [1]	activity change, negative = cytotoxicity [2]
CCCCCOC(C)=O	inactive	inactive	–	–
CCCCCC/C=C\CCCCCCCC(=O)O	inactive	inactive	–	–
CCCCCCCCCCl	inactive	inactive	–	–
CC(C)COC(=O)c1ccccc1	inactive	inactive	–	–
Cc1ccc(C(=O)O)cc1[N+](=O)[O-]	inactive	inactive	–	–
O=C(O)C[C@H](O)C[C@H](O)/C=C/c1c(C2CC2)nc2ccccc2c1-c1ccc(F)cc1	–	–	5.03% [at 18.9 µM]	17.9% [at 18.9 µM]
CS(=O)(=O)c1ccc([C@@H](O)[C@@H](CO)NC(=O)C(Cl)Cl)cc1	inactive	inactive	–	–
O=C(O)Cc1ccc(Cl)cc1Cl	inactive	inactive	–	–
CC(C)CCO	inactive	inactive	–	–
CC(=O)NS(=O)(=O)c1ccc(N)cc1	inactive	inactive	–	–
O=C(O)CNC(=O)c1ccccc1I	inactive	inactive	–	–
O=[N+]([O-])c1cncn1CCN1CCOCC1	inactive	inactive	–	–
O=C(O)CNC(=O)c1ccc(CO)o1	inactive	inactive	–	–
C=CC(=O)[O-].C=CC(=O)[O-].[Zn+2]	inactive	inactive	–	–
CNCc1cc(F)ccc1Oc1ccc(Cl)c(Cl)c1	inactive	inactive	–	–
COCCOCCOCCOCCOCCO	inactive	inactive	–	–
COCCOCCOC	inactive	inactive	–	–
CC[N+](CC)(CC)CCOc1cccc(OCC[N+](CC)(CC)CC)c1OCC[N+](CC)(CC)CC	inactive	inactive	–	–
C=C(C)C(=O)OCCC[Si](Cl)(Cl)Cl	inactive	inactive	–	–
CCCCCCCCCCOc1cc2c(=O)c(C(=O)OCC)c[nH]c2cc1OCC	–	–	-0.799% [at 8.39 µM]	-0.252% [at 8.39 µM]
CN1C(=O)N(C)C(O)C1O (stereo not given)	inactive	inactive	–	–
CC(C)c1cccc(C(C)C)c1	inactive	inactive	–	–
COC1CCC=CO1 (stereo not given)	inactive	inactive	–	–
O=S(=O)(Oc1ccc(Cl)cc1)c1ccccc1	inactive	inactive	–	–

Compound	Potency [1]	Potency [2]	viability change, negative = cytotoxic [1]	activity change, negative = cytotoxicity [2]
CCN(CC)C(=O)N1CCN(C)CC1	inactive	inactive	–	–
CCC(Cc1c(I)cc(I)c(N)c1I)C(=O)O (stereo not given)	inactive	inactive	–	–
NCc1ccco1	inactive	inactive	–	–
C=C(C)C(=O)OCCOC(=O)CC(C)=O	inactive	inactive	–	–
C[C@H](CCC(=O)O)[C@H]1CC[C@H]2[C@@H]3CC[C@@H]4C[C@H](O)CC[C@]4(C)[C@H]3CC[C@]12C	inactive	inactive	–	–
CCCCC/C=C\C/C=C\CCCCCCCC(=O)O	inactive	inactive	–	–
CCC(C)(O)CCCC(C)C (stereo not given)	inactive	inactive	–	–
CCCCCCCCCCCCOC(C)=O	inactive	inactive	–	–
CC(C)(C)OC=O	inactive	inactive	–	–
CCCCCc1ccc(O)cc1	inactive	inactive	–	–
CC(C(=O)O)c1ccc2c(c1)Cc1cccnc1O2 (stereo not given)	inactive	inactive	–	–
COC(=O)CCC(=O)OC	inactive	inactive	–	–
CN(C)c1ccc(C(c2ccccc2)c2ccc(N(C)C)cc2)cc1	inactive	inactive	–	–
O=[N+]([O-])c1ccc(NCCO)c(OCCO)c1	inactive	inactive	–	–
C=CC(O)CCCCC (stereo not given)	inactive	inactive	–	–
Cc1c(N)cccc1N	inactive	inactive	–	–
CCOc1ccc2c(c1)C(C)=CC(C)(C)N2	inactive	inactive	–	–
CCOC(=O)c1ccccc1OC	inactive	inactive	–	–
CCCCCCCCCCCC[N+](C)(C)CCCCCCCCCCCC	40.3 µM (active)	inactive	–	–
COc1cc2c(cc1OC)C(=O)CC2	inactive	inactive	–	–
CC(C)(C)C1CCCCC1O (stereo not given)	inactive	inactive	–	–
CCC(C)C(C)=O (stereo not given)	inactive	inactive	–	–
CN(C)C(=O)Nc1ccc(Oc2ccc(Cl)cc2)cc1	inactive	inactive	–	–
O=C(O)c1cccc(C[C@@H]2COc3ccc(OCc4nc5cc(F)ccc5s4)cc3[C@@H]2O)c1	inactive	inactive	–	–
